Assay [1] concerns the target Thyrotropin receptor (Homo sapiens) (UniProt P16473). Kind of assay: qHTS assay to identify small molecule antagonists of the thyroid stimulating hormone receptor (TSHR) signaling pathway (AID 1259385; calls by dose curve; note: nearly all actives have a fitted effect of over 20% in size). A digest of the protocol:
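TSHR-HEK293 cells were plated and held 18 h at 37C/5% CO2, then given compound plus Ro20-1724 and stimulated with TSH at 1.5 ng/mL final. After 30 min at room temperature, cAMP was detected with cAMP-d2/anti-cAMP-cryptate (1 h) by fluorescence.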
A general note: qHTS replaces the single test concentration by a dilution series.

Assay [2] in a line: qHTS assay to identify small molecule agonists of the estrogen receptor alpha (ER-alpha) signaling pathway in the presence of an antagonist - cell viability counter screen (AID 1259386).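 Note: series mostly up to about 92 µM; cells exposed to compounds for 22 h at 37 °C before the viability read; nearly all actives have a fitted effect of over 30% in size.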 An outline of the steps: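 ICI-182,780 at 10.0nM final accompanies the compound titration (15 concentrations, 22hr, 37C) on VM7Luc4E2 cells. The CellTiter-Fluor fluorescence readout runs in the same wells as the luciferase assay.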

Assay [3] concerns the target Progesterone receptor (Homo sapiens) (UniProt P06401). The experiment in a line: qHTS assay to identify small molecule agonists of the progesterone receptor (PR) signaling pathway (AID 1346784; calls by dose curve; note: nearly all actives have a fitted effect of over 30% in size). A digest of the protocol:
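The screen uses PR-UAS-bla HEK 293T cells in charcoal-stripped serum (2%). Compounds are applied for 16 hr at 37C after a 6 hr pre-incubation, and reporter activity is detected with a FRET beta-lactamase substrate after 2 hr at room temperature.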

Assay [4] shares this target. The experiment in a line: qHTS assay to identify small molecule antagonists of the progesterone receptor (PR) signaling pathway (AID 1346795; active = well fitted inhibition curve with a large enough effect in the signal ratio in the repeat runs, not every such curve was filed as active; the % refers to the signal ratio). A digest of the protocol: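 After 6 hr plating at 37C in 2% stripped-serum medium, PR-UAS-bla HEK293T cells got compounds, then 1 nM R5020. Sixteen hours later, LiveBLAzer substrate was applied for 2 hr at room temperature and fluorescence was recorded.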

Assay [5] in a line: qHTS assay to identify small molecule antagonists of the progesterone receptor (PR) signaling pathway - cell viability counter screen (AID 1346798). Note: series mostly up to about 92 µM; nearly all actives have a fitted effect of over 50% in size. An outline of the steps:
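Viability was determined by ATP-based luminescence (CellTiter-Glo) in PR-UAS-bla HEK293T cells cultured in 2% charcoal-stripped serum and incubated 16 hr with compounds under R5020 stimulation.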

Assay [6] in a line: qHTS assay to identify small molecule agonists of the progesterone receptor (PR) signaling pathway - cell viability counter screen (AID 1346799; calls by dose curve; note: nearly all actives have a fitted effect of over 45% in size). A digest of the protocol:
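Viability was scored by ATP luminescence (CellTiter-Glo, 30 min, room temperature) in the same wells used for the reporter readout, after 16 hr compound exposure of PR-UAS-bla HEK293T cells.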

Assay [7] can be described thus: qHTS assay to identify small molecule antagonists of the TGF-beta/Smad signaling pathway - cell viability counter screen (AID 1346824). Note: nearly all actives have a fitted effect of over 50% in size. A digest of the protocol:
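SBE-bla HEK 293T cells were plated overnight at 37 C, then given compounds in DMSO plus TGF-beta1 (added as 0.25 ng/mL solution) for 5 hr. After the bla read, CellTiter-Glo was added to the same wells and luminescence read after 30 min at room temperature.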

A short description of assay [8]: qHTS assay to identify small molecule agonists of the TGF-beta/Smad signaling pathway - cell viability counter screen (AID 1346829). Note: top concentration of the series differs between compounds; nearly all actives have a fitted effect of over 45% in size. An outline of the steps:
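HEK 293T SBE-bla line, 5 hr compound exposure at 37 C, multiplexed CellTiter-Glo viability read by luminescence.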

A short description of assay [9]: qHTS assay to identify small molecule agonists of the TGF-beta/Smad signaling pathway (AID 1346859; active = well fitted activation curve with a large enough effect in the signal ratio in the repeat runs, not every such curve was filed as active; the % refers to the signal ratio; note: series mostly up to about 77 µM). An outline of the steps:
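Dual-wavelength fluorescence (460/530 nm emission) quantified beta-lactamase expression under the Smad binding element in HEK 293T cells following 5 hr compound treatment at 37 C.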

Assay [10] concerns the target Thyrotropin-releasing hormone receptor (Homo sapiens) (UniProt P34981). Kind of assay: qHTS assay to identify small molecule antagonists of the thyrotropin-releasing hormone receptor (TRHR) signaling pathway (AID 1346877; active = well fitted inhibition curve with a large enough effect in the repeat runs, not every such curve was filed as active; note: series mostly up to about 51 µM). An outline of the steps: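 Screening used HEK293 cells engineered with TRHR, with a brief 5 min room-temperature compound exposure preceding addition of TRH to 1 nM. The read-out was kinetic calcium-dye fluorescence, concentration-response from 15 doses in triplicate.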

Assay [11] shares this target. The experiment in a line: qHTS assay to identify small molecule agonists of the thyrotropin-releasing hormone receptor (TRHR) signaling pathway (AID 1346891; calls by dose curve;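 note: HEK293 cells expressing TRHR with calcium dye readout; series mostly up to about 58 µM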). An outline of the steps: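 Kinetic fluorescence (3 min, 1 s intervals) reported intracellular calcium after compound transfer onto TRHR-Hek293 cells pre-loaded with dye for 2 h at 37 °C.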
The nature of assay [12]: Human pregnane X receptor (PXR) small molecule agonists, qHTS cell viability counter screen (AID 1346977). Note: nearly all actives have a fitted effect of over 50% in size. An outline of the steps:
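HepG2 cells stably carrying the PXR-Luc reporter are cultured with 5% charcoal-stripped FBS and treated with compounds for 24hr. CellTiter-Fluor is added at 23hr and fluorescence is read after 1hr.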

Assay [13] can be described thus: Caspase-3/7 induction in HepG2 cells by small molecules, qHTS assay (AID 1346978). Note: nearly all actives have a fitted effect of over 15% in size. An outline of the steps:
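Wild-type HepG2 cells (2,000/well) were settled 5 h at 37 C, 5% CO2, then exposed to compounds in DMSO for 17 h. Caspase-3/7 activity was read by luminescence 30 min after adding Caspase-Glo 3/7 reagent at room temperature.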

Assay [14] can be described thus: Caspase-3/7 induction in CHO-K1 cells by small molecules, qHTS cell viability counter screen (AID 1346979). Note: nearly all actives have a fitted effect of over 35% in size. An outline of the steps:
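Seeding: 1,500 CHO-K1 cells/well. Rest: 5hr, 37C. Treatment: compounds in DMSO, 16hr. Read: CellTiter-Fluor, 1hr, fluorescence.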

Assay [15] is described as follows: Caspase-3/7 induction in CHO-K1 cells by small molecules, qHTS assay (AID 1346980). Note: nearly all actives have a fitted effect of over 15% in size. An outline of the steps:
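Wild-type cells were seeded at 1,500 per well and settled 5 hr at 37 C, 5% CO2, then exposed to DMSO-dissolved compounds for 17 hr. Caspase-Glo 3/7 reagent was added, and luminescence was read after 30min at room temperature.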

Assay [16] in a line: Caspase-3/7 induction in HepG2 cells by small molecules, qHTS cell viability counter screen (AID 1346981). Note: series mostly up to about 92 µM; nearly all actives have a fitted effect of over 30% in size. An outline of the steps: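 Multiplexed with the caspase-3/7 assay: HepG2 cells, 16 hr compound treatment, CellTiter-Fluor viability detection by fluorescence.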
Assay [17] deals with Nuclear receptor subfamily 1 group I member 2 (Homo sapiens) (UniProt O75469). The experiment in a line: Human pregnane X receptor (PXR) small molecule agonists, qHTS assay (AID 1346982). Note: nearly all actives have a fitted effect of over 35% in size. Note: potency is the fitted concentration of half-maximal effect. A digest of the protocol: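 We seeded PXR-Luc HepG2 cells in assay medium containing 5% charcoal-stripped FBS, added compounds 5 hr later, incubated 24 hr, and read luminescence with ONE-Glo reagent.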

The target in assay [18] is Nuclear receptor subfamily 1 group I member 2 (Rattus norvegicus) (UniProt Q9R1A7). Kind of assay: Rat pregnane X receptor (rPXR) activation by small molecules, qHTS assay (AID 1346983). Note: nearly all actives have a fitted effect of over 20% in size. Particulars: rPXR luciferase reporter cells, One-Glo luminescence, 24 h; active compounds read high. A digest of the protocol:
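Cell-based rPXR luciferase reporter assay, 2,000 cells per well, rested 5hr at 37 C before compound addition in DMSO, then 24 hr at 37 C. One-Glo reagent was added and luminescence read after 30 min at room temperature.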

In assay [19] the target is Nuclear receptor subfamily 1 group I member 2 (Homo sapiens) (UniProt O75469). The experiment in a line: CYP3A4 induction through human pregnane X receptor (PXR) by small molecules, qHTS assay (AID 1346984). Note: nearly all actives have a fitted effect of over 40% in size. A digest of the protocol:
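qHTS, concentration-response format: HepG2 DPX-2 line, PXR/CYP3A4-luc. Exposure 24 h, 37C. Substrate Luciferin-IPA 3uM final, 3 h. Detection One-Glo, 30 min RT.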

Assay [20] shares this target. Kind of assay: Human pregnane X receptor (PXR) activation by small molecules, qHTS assay (AID 1346985). Note: nearly all actives have a fitted effect of over 40% in size. An outline of the steps: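 DPX-2 cells (HepG2 co-transfected with a PXR response element and a CYP3A4-promoter luciferase construct) were seeded at 2,000 per well, rested 5 hr at 37C, then exposed to DMSO-dissolved compounds for 24 hr. Activation was read as luciferase luminescence.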

Unmarked numbers belong to inactive results. Results filed as inconclusive are left out. The source made the active and inactive calls. Unless noted, calls come from the whole dose curve; as a rule, active = well fitted curve in the direction sought with a large enough effect in the repeat runs; inconclusive = weak or mixed curves; inactive = no such curve, though single readings can be large; an effect the other way counts as inactive or inconclusive.
% is set by controls: 0 for no effect and ±100 for the full control effect.

Sequence of Progesterone receptor (Homo sapiens) (P06401 whole entry, looked up): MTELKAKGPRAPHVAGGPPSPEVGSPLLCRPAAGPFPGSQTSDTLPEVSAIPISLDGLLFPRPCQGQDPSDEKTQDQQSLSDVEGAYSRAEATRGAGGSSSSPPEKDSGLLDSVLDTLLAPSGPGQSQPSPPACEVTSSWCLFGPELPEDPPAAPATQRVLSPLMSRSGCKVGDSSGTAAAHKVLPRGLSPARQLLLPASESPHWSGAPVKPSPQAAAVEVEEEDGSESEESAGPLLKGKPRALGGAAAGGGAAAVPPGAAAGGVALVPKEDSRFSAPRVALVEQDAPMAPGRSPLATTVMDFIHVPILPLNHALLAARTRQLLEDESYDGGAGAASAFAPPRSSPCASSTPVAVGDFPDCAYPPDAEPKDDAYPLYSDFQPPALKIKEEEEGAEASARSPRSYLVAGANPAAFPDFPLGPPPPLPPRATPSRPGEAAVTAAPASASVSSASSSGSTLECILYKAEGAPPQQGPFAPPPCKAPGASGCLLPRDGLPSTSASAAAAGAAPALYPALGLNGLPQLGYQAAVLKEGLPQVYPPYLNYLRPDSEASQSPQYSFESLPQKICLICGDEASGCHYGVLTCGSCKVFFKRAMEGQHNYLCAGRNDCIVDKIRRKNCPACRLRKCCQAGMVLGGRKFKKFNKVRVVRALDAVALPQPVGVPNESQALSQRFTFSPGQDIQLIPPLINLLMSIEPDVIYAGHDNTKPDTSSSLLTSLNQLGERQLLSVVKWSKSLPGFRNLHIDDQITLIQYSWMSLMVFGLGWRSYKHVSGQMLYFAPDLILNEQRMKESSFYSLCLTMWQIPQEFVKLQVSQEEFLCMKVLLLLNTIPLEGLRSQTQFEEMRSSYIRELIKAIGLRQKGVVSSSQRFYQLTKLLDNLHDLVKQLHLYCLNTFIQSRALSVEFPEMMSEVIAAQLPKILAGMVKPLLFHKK
Sequence of Nuclear receptor subfamily 1 group I member 2 (Homo sapiens) (O75469 whole entry, looked up): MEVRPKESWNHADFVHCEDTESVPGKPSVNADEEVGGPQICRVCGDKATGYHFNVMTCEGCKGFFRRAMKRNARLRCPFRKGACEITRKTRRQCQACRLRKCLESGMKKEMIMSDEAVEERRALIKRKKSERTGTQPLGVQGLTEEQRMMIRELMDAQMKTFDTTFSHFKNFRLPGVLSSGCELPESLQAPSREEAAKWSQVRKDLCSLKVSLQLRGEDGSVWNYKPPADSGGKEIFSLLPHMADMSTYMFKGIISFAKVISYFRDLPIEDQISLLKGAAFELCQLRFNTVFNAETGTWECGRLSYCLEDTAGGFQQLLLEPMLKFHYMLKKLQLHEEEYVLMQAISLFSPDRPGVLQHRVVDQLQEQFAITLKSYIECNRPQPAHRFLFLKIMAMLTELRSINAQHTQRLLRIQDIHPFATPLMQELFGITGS
Sequence of Thyrotropin-releasing hormone receptor (Homo sapiens) (P34981 whole entry, looked up): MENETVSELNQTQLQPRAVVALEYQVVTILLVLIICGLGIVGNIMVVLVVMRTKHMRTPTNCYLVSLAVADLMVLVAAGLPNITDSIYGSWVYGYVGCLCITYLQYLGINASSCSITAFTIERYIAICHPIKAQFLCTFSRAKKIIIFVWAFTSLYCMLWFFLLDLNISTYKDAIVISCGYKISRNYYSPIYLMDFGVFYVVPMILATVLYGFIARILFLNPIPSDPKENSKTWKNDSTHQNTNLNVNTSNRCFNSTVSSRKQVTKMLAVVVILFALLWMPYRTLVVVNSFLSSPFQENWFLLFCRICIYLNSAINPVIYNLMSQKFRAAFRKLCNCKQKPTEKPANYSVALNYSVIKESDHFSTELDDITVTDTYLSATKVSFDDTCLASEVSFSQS
Sequence of Thyrotropin receptor (Homo sapiens) (P16473 whole entry, looked up): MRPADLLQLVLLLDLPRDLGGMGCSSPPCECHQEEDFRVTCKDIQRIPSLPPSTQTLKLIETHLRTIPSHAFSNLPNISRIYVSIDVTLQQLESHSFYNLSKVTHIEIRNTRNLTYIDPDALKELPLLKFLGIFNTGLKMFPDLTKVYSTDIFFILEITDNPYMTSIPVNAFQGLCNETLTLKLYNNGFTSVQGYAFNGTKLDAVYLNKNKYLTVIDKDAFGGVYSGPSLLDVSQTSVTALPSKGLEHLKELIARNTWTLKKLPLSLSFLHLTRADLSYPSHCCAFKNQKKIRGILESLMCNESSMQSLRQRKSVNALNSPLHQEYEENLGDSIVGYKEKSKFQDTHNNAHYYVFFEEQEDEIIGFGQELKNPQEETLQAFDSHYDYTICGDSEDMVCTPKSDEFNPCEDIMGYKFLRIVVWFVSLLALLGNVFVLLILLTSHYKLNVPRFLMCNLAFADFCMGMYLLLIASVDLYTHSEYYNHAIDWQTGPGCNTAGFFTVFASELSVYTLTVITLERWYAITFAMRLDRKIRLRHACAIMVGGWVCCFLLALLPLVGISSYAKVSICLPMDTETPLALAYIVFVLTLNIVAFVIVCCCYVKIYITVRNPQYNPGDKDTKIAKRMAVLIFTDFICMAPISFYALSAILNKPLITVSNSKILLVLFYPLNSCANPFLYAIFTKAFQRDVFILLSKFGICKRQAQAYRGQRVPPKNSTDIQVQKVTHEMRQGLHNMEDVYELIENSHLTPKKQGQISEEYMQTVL
Sequence of Nuclear receptor subfamily 1 group I member 2 (Rattus norvegicus) (Q9R1A7 whole entry, looked up): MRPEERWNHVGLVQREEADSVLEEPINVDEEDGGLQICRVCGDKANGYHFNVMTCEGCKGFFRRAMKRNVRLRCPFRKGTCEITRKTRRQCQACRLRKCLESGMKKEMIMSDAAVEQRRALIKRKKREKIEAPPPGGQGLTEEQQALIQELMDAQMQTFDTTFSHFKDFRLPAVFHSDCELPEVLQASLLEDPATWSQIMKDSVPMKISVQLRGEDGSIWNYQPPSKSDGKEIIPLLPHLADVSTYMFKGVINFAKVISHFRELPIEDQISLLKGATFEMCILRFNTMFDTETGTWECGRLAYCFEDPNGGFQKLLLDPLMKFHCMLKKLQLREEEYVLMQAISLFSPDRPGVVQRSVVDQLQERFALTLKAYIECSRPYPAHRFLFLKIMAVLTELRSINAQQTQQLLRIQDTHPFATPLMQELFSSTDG

Take `COC(=O)[C@@H](N)Cc1ccc(O)c(O)c1`: the Potency entry in [1], in assay [2], in [3], in assay [4], in assay [5] and in assay [6] was “inactive” each time. Moreover, the Potency entry in [7], in assay [12], in assay [13], in assay [14], in assay [16] and in assay [17] was “inactive” in each case. The Potency result in [19] and in assay [20] was “inactive” in each case. Besides, the outcome in [8], in assay [9], in assay [10], in assay [11] and in assay [15] was inactive. The max activation in [18] is -6.8%.

Regarding `CCOC(=O)c1cccc(N)c1`, the Potency entry in [1], in [2], in assay [3], in assay [4], in assay [5] and in assay [6] was “inactive” each time. Also, the Potency result in [7], in [12], in assay [13], in [14], in assay [16] and in [17] was “inactive” in each case. Moreover, the Potency result in assay [19] was “inactive”. For the same molecule, the molecule was classed as inactive in assay [8], in [9], in assay [10], in assay [11] and in assay [15].

Regarding `N[C@@H](C(=O)N[C@@H]1C(=O)N2C(C(=O)O)=C(Cl)CS[C@H]12)c1ccccc1`, the activity change, negative = inhibition was 1.57% [at 8.39 µM] in assay [1] and 5.57% [at 8.39 µM] in assay [4]. Besides, the activity change, negative = cytotoxicity in assay [2] was -0.6% [at 8.39 µM]; in [5], 1.94% [at 8.39 µM]; in assay [6], -11.1% [at 8.39 µM]; in assay [8] it was -0.75% [at 6.97 µM]; in assay [12], 4.82% [at 8.39 µM]; in [14] it was 1.61% [at 8.39 µM]. Also, the activity change, negative = cytotoxicity in assay [16] is 4.06% [at 8.39 µM]. For the same molecule, the activation in assay [3] was 0.163% [at 8.39 µM]; in [9], 1.83% [at 6.97 µM]; in assay [11], -0.0304% [at 5.23 µM]; in assay [17], -7.63% [at 8.39 µM]. The viability change, negative = cytotoxic in [7] was -15% [at 6.97 µM]. Further, the activity, negative = inhibition in assay [10] was 1.85% [at 4.65 µM]. Further, in assay [13], the caspase activation was 0.709% [at 8.39 µM]. The caspase-3/7 activation in assay [15] is -1.31% [at 8.39 µM]. The max activation in assay [18] was -2.39%. Further, the Potency entry in [19] and in [20] was “inactive” in each case.

For `CCN(Cc1ccncc1)C(=O)C(CO)c1ccccc1` (stereo not given), the Potency result in assay [1], in assay [2], in assay [3], in [4], in [5] and in assay [6] was “inactive” throughout. Also, the Potency entry in assay [7], in [12], in assay [13], in [14] and in assay [16] was “inactive” each time. Further, the molecule was classed as inactive in [8], in assay [9], in assay [10], in [11] and in assay [15].

`O=C[C@H](O)[C@@H](O)[C@H](O)[C@H](O)CO`: the Potency entry in assay [1], in assay [2], in assay [3], in assay [4], in assay [5] and in assay [6] was “inactive” in each case. Further, the Potency entry in [7], in assay [12], in assay [13], in assay [14], in [16] and in [17] was “inactive” throughout. In addition, the molecule was called inactive in [8], in assay [9], in [10], in assay [11] and in [15].

As for `CCn1ccnc1CC1COc2ccccc2O1` (stereo not given), the Potency result in [1], in assay [2], in assay [3], in assay [4], in assay [5] and in [6] was “inactive” each time. The Potency result in assay [7], in [12], in [13], in assay [14] and in assay [16] was “inactive” each time. In addition, the molecule was classed as inactive in assay [8], in assay [9], in assay [10], in assay [11] and in assay [15]. Besides, the Potency in [17] is 26.6 µM (active).

Regarding `CC(=O)N(CC(O)CO)c1c(I)c(C(=O)NCCO)c(I)c(C(=O)NCC(O)CO)c1I` (stereo not given), the Potency result in [1], in assay [2], in assay [3], in assay [4], in assay [5] and in assay [6] was “inactive” in each case. The Potency entry in assay [7], in [12], in [13], in assay [14], in assay [16] and in [17] was “inactive” in each case. For the same molecule, the result in [8], in [9], in assay [10], in assay [11] and in assay [15] was inactive.
